PubChem BioAssay (Tox21)
Several values for one entry are separate records, joined by “and”; a condition that tells them apart may be missing. Equal entries are not always repeated. Results filed as inconclusive are left out. Entries that show only a call come without a potency. The source holds several records for some structures; these can differ, active in one and inactive in another. Activity calls are given as the source filed them. Unless noted, calls come from the whole dose curve; as a rule, active = well fitted curve in the direction sought with a large enough effect in the repeat runs; inconclusive = weak or mixed curves; inactive = no such curve, though single readings can be large; an effect the other way counts as inactive or inconclusive.

Legend:
[1] = target: Thyrotropin receptor (Homo sapiens) (UniProt P16473); test: qHTS assay to identify small molecule antagonists of the thyroid stimulating hormone receptor (TSHR) signaling pathway (AID 1259385; calls by dose curve; note: nearly all actives have a fitted effect of over 20% in size)
Thyrotropin receptor (Homo sapiens), sequence (P16473 whole entry, looked up): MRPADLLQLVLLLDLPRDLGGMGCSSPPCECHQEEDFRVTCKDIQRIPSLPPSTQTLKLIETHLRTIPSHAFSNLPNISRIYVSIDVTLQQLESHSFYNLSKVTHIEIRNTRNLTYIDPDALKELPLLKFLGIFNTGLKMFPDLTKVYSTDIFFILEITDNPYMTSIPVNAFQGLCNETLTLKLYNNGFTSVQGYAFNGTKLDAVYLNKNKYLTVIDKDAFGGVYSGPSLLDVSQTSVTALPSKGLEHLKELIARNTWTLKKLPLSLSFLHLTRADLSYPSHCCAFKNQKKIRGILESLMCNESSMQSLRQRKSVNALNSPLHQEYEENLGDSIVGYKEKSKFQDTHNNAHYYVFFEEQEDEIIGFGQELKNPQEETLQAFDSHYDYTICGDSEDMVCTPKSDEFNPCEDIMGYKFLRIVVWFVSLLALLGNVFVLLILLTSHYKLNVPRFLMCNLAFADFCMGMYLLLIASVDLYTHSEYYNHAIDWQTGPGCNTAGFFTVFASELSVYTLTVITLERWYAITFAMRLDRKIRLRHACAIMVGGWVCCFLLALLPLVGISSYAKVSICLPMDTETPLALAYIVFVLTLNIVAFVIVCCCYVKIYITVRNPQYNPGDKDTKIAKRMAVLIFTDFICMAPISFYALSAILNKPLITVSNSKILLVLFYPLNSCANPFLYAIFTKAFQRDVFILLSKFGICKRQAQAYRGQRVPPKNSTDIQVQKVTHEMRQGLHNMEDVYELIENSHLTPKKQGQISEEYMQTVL
In short: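 TSHR-HEK293 cells were plated and held 18 h at 37C/5% CO2, then given compound plus Ro20-1724 and stimulated with TSH at 1.5 ng/mL final. After 30 min at room temperature, cAMP was detected with cAMP-d2/anti-cAMP-cryptate (1 h) by fluorescence.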

[2] = qHTS assay to identify small molecule agonists of the estrogen receptor alpha (ER-alpha) signaling pathway in the presence of an antagonist - cell viability counter screen (AID 1259386);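 note: series mostly up to about 92 µM; cells exposed to compounds for 22 h at 37 °C before the viability read; nearly all actives have a fitted effect of over 30% in size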
In short: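 VM7Luc4E2 cells (endogenous full-length ER-alpha, 4×ERE-luciferase) were held 5 days in phenol red-free medium with 10% charcoal-stripped FBS, plated, then given 10.0nM ICI-182,780 and compounds at 15 concentrations for 22hr at 37C; viability read by CellTiter-Fluor fluorescence.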

[3] = target: Progesterone receptor (Homo sapiens) (UniProt P06401); test: qHTS assay to identify small molecule antagonists of the progesterone receptor (PR) signaling pathway (AID 1346795; active = well fitted inhibition curve with a large enough effect in the signal ratio in the repeat runs, not every such curve was filed as active; the % refers to the signal ratio; note: potency is the fitted concentration of half-maximal effect)
Progesterone receptor (Homo sapiens), sequence (P06401 whole entry, looked up): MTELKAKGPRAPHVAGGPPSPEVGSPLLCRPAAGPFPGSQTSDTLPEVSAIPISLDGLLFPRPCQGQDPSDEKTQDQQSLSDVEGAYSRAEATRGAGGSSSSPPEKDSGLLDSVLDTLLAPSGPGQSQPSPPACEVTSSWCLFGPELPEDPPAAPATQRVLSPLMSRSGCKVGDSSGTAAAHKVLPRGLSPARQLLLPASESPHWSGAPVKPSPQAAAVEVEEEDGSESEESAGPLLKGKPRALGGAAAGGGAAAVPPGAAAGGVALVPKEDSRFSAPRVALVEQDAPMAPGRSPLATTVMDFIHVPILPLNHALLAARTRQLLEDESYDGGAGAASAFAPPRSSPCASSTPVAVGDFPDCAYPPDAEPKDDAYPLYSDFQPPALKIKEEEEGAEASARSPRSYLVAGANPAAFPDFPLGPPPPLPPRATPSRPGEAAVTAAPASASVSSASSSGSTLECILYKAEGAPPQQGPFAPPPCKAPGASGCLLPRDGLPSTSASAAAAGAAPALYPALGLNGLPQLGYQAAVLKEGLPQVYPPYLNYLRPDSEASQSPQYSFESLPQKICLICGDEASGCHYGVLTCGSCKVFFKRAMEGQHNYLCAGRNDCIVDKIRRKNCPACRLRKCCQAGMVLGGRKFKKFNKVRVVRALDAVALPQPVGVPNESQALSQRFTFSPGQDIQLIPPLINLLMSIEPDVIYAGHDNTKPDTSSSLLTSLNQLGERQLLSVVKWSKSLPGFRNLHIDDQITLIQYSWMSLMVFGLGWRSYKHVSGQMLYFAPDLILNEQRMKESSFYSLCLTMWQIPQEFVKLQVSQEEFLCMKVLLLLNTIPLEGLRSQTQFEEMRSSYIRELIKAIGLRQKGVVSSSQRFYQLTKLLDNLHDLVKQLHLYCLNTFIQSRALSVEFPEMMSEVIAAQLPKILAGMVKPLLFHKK
In short: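 Antagonist mode: compounds tested against 1 nM (final) promegestone stimulation in HEK293T cells expressing PR-UAS-bla reporter, 16 hr at 37C, 5% CO2; beta-lactamase activity detected via B/G FRET substrate after 2 hr at room temperature.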

[4] = qHTS assay to identify small molecule antagonists of the progesterone receptor (PR) signaling pathway - cell viability counter screen (AID 1346798); note: nearly all actives have a fitted effect of over 50% in size; note: potency is the fitted concentration of half-maximal effect
In short: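 Counter screen for cytotoxicity: viability of PR-UAS-bla HEK293T cells was measured with CellTiter-Glo luminescence following 16 hr compound exposure in the presence of R5020.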

[5] = qHTS assay to identify small molecule agonists of the progesterone receptor (PR) signaling pathway - cell viability counter screen (AID 1346799; calls by dose curve; note: nearly all actives have a fitted effect of over 45% in size; note: potency is the fitted concentration of half-maximal effect)
In short: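 Cells (PR-UAS-bla HEK293T) are plated at 3,000/well in 2% charcoal-stripped FBS medium, rested 6 hr, dosed and incubated 16 hr at 37C. CellTiter-Glo is then added and luminescence measured after 30 min at room temperature.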

[6] = qHTS assay to identify small molecule antagonists of the TGF-beta/Smad signaling pathway - cell viability counter screen (AID 1346824); note: nearly all actives have a fitted effect of over 50% in size
In short: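 SBE-bla HEK 293T cells were plated overnight at 37 C, then given compounds in DMSO plus TGF-beta1 (added as 0.25 ng/mL solution) for 5 hr. After the bla read, CellTiter-Glo was added to the same wells and luminescence read after 30 min at room temperature.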

[7] = qHTS assay to identify small molecule agonists of the TGF-beta/Smad signaling pathway - cell viability counter screen (AID 1346829); note: nearly all actives have a fitted effect of over 45% in size; note: potency is the fitted concentration of half-maximal effect
In short: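 Cytotoxicity counter screen: CellTiter-Glo luminescence (30 min, room temperature) measured in the SBE-bla HEK 293T reporter wells after 5 hr compound treatment at 37 C and the 2 hr substrate step.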

[8] = qHTS assay to identify small molecule agonists of the TGF-beta/Smad signaling pathway (AID 1346859; active = well fitted activation curve with a large enough effect in the signal ratio in the repeat runs, not every such curve was filed as active; the % refers to the signal ratio; note: series mostly up to about 77 µM)
In short: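 Reporter line: HEK 293T with stably integrated SBE-controlled beta-lactamase. Compound exposure lasts 5 hr at 37 C and 5% CO2; substrate loading follows for 2 hr at room temperature, with emission read at 460 and 530 nm.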

[9] = target: Thyrotropin-releasing hormone receptor (Homo sapiens) (UniProt P34981); test: qHTS assay to identify small molecule antagonists of the thyrotropin-releasing hormone receptor (TRHR) signaling pathway (AID 1346877; active = well fitted inhibition curve with a large enough effect in the repeat runs, not every such curve was filed as active; note: series mostly up to about 51 µM)
Thyrotropin-releasing hormone receptor (Homo sapiens), sequence (P34981 whole entry, looked up): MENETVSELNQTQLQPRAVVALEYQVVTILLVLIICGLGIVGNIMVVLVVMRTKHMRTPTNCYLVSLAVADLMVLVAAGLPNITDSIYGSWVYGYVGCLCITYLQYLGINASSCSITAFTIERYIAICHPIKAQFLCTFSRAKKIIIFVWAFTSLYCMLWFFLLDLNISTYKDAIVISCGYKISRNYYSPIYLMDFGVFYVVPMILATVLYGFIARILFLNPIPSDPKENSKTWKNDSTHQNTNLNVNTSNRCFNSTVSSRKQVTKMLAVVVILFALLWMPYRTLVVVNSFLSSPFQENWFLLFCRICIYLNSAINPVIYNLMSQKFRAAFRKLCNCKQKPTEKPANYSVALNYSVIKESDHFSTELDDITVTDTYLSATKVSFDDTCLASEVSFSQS
In short: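 TRHR-expressing HEK293 cells were seeded, cultured 18 h at 37 °C, then loaded with calcium dye for 2 h. Compounds were pre-incubated 5 min at room temperature before 1 nM TRH (final) was added, and kinetic fluorescence was recorded for 3 min.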

[10] = target: Thyrotropin-releasing hormone receptor (Homo sapiens) (UniProt P34981); test: qHTS assay to identify small molecule agonists of the thyrotropin-releasing hormone receptor (TRHR) signaling pathway (AID 1346891; calls by dose curve; note: series mostly up to about 58 µM)
In short: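 Cells: TRHR-Hek293, seeded and incubated 18 h. Dye loading: 2 h at 37 °C. Compound added from DMSO stock by pin tool. Read-out: kinetic calcium fluorescence over 3 min.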

[11] = Human pregnane X receptor (PXR) small molecule agonists, qHTS cell viability counter screen (AID 1346977); note: nearly all actives have a fitted effect of over 50% in size; note: potency is the fitted concentration of half-maximal effect
In short: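 Cytotoxicity counter screen run in the same wells as the PXR luciferase assay, using PXR-Luc HepG2 cells in charcoal-stripped serum medium. Viability: CellTiter-Fluor fluorescence after 24hr compound treatment.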

[12] = Caspase-3/7 induction in HepG2 cells by small molecules, qHTS assay (AID 1346978); note: nearly all actives have a fitted effect of over 15% in size; note: potency is the fitted concentration of half-maximal effect
In short: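 Wild-type HepG2 cells (2,000/well) were settled 5 h at 37 C, 5% CO2, then exposed to compounds in DMSO for 17 h. Caspase-3/7 activity was read by luminescence 30 min after adding Caspase-Glo 3/7 reagent at room temperature.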

[13] = Caspase-3/7 induction in CHO-K1 cells by small molecules, qHTS assay (AID 1346980); note: nearly all actives have a fitted effect of over 15% in size; note: potency is the fitted concentration of half-maximal effect
In short: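 Wild-type cells were seeded at 1,500 per well and settled 5 hr at 37 C, 5% CO2, then exposed to DMSO-dissolved compounds for 17 hr. Caspase-Glo 3/7 reagent was added, and luminescence was read after 30min at room temperature.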

[14] = Caspase-3/7 induction in HepG2 cells by small molecules, qHTS cell viability counter screen (AID 1346981); note: nearly all actives have a fitted effect of over 30% in size; note: potency is the fitted concentration of half-maximal effect
In short: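 Wild-type HepG2 cells (2,000/well) were allowed to settle for 5 hr at 37 C, 5% CO2, then dosed with compounds in DMSO by pin transfer. After 16 hr at 37 C, CellTiter-Fluor was added and fluorescence read 1 hr later.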

[15] = target: Nuclear receptor subfamily 1 group I member 2 (Homo sapiens) (UniProt O75469); test: Human pregnane X receptor (PXR) small molecule agonists, qHTS assay (AID 1346982); note: nearly all actives have a fitted effect of over 35% in size; note: potency is the fitted concentration of half-maximal effect
Nuclear receptor subfamily 1 group I member 2 (Homo sapiens), sequence (O75469 whole entry, looked up): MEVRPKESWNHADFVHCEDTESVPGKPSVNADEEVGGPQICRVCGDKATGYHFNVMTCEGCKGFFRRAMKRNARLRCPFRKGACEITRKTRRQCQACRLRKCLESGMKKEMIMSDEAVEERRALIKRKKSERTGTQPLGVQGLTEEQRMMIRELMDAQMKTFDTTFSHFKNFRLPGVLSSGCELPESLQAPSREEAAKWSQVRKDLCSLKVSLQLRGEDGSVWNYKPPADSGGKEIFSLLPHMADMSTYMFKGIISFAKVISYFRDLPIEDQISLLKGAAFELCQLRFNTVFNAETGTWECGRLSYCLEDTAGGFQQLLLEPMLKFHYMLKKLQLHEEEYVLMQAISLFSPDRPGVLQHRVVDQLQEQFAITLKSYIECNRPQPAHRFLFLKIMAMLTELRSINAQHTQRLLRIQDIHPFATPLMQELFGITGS
In short: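 PXR-Luc HepG2 cells (CYP3A4 promoter-driven luciferase) were seeded in medium with 5% charcoal-stripped FBS, left 5 hr at 37 C, then exposed to compounds in DMSO for 24 hr. Luminescence was read after ONE-Glo addition.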

[16] = Caspase-3/7 induction in CHO-K1 cells by small molecules, qHTS cell viability counter screen (AID 1346979); note: nearly all actives have a fitted effect of over 35% in size; note: potency is the fitted concentration of half-maximal effect
In short: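 Cytotoxicity counter screen run in parallel with the caspase-3/7 assay: CHO-K1 cells, 16hr compound treatment at 37C, then CellTiter-Fluor for 1hr before fluorescence reading.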

[17] = target: Progesterone receptor (Homo sapiens) (UniProt P06401); test: qHTS assay to identify small molecule agonists of the progesterone receptor (PR) signaling pathway (AID 1346784; calls by dose curve; note: nearly all actives have a fitted effect of over 30% in size)
In short: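 Cells (PR-UAS-bla HEK 293T, GripTite) were plated in assay medium containing 2% charcoal-stripped FBS and incubated 6 hr. Test compounds in DMSO were added for 16 hr at 37C. FRET substrate was then loaded for 2 hr at room temperature before fluorescence reading.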

[18] = target: Nuclear receptor subfamily 1 group I member 2 (Rattus norvegicus) (UniProt Q9R1A7); test: Rat pregnane X receptor (rPXR) activation by small molecules, qHTS assay (AID 1346983); conditions: rPXR luciferase reporter cells, One-Glo luminescence, 24 h; stronger effect = higher value; note: nearly all actives have a fitted effect of over 20% in size
Nuclear receptor subfamily 1 group I member 2 (Rattus norvegicus), sequence (Q9R1A7 whole entry, looked up): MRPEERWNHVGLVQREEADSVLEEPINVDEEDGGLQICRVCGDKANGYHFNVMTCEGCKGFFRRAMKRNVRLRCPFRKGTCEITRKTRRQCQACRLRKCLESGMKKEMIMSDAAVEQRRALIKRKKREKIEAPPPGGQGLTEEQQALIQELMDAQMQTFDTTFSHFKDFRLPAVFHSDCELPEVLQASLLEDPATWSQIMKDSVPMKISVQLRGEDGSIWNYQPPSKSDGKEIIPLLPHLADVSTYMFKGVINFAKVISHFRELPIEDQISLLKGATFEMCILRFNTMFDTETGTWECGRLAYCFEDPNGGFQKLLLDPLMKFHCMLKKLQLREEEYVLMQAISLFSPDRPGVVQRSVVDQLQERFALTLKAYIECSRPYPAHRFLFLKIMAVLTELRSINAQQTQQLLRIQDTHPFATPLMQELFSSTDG
In short: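 Cell-based rPXR luciferase reporter assay, 2,000 cells per well, rested 5hr at 37 C before compound addition in DMSO, then 24 hr at 37 C. One-Glo reagent was added and luminescence read after 30 min at room temperature.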

[19] = target: Nuclear receptor subfamily 1 group I member 2 (Homo sapiens) (UniProt O75469); test: CYP3A4 induction through human pregnane X receptor (PXR) by small molecules, qHTS assay (AID 1346984); note: nearly all actives have a fitted effect of over 40% in size
In short: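 DPX-2 cells (HepG2 co-transfected with PXR and CYP3A4 promoter-luciferase) treated with compounds 24 h at 37C; luciferin-IPA CYP3A4 substrate 3uM final added for 3 h, then One-Glo; luminescence read. qHTS format.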

[20] = target: Nuclear receptor subfamily 1 group I member 2 (Homo sapiens) (UniProt O75469); test: Human pregnane X receptor (PXR) activation by small molecules, qHTS assay (AID 1346985); note: nearly all actives have a fitted effect of over 40% in size
In short: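 DPX-2 cells (HepG2 co-transfected with a PXR response element and a CYP3A4-promoter luciferase construct) were seeded at 2,000 per well, rested 5 hr at 37C, then exposed to DMSO-dissolved compounds for 24 hr. Activation was read as luciferase luminescence.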

SMILES	outcome [1]	Potency [2]	Potency [3]	Potency [4]	Potency [5]	Potency [6]	Potency [7]	outcome [8]	Potency [9]	Potency [10]	Potency [11]	Potency [12]	Potency [13]	Potency [14]	Potency [15]	Potency [16]	Potency [17]	max activation [18]	outcome [19]	outcome [20]
C1=Cc2cccc3cccc1c23	inactive	inactive	inactive	inactive	inactive	inactive	inactive	inactive	inactive	inactive	inactive	inactive	inactive	inactive	inactive	–	–	–	–	–
O=P(Oc1ccccc1)(Oc1ccccc1)Oc1ccccc1	inactive	inactive	–	inactive	inactive	inactive	inactive	inactive	inactive	inactive	inactive	inactive	inactive	inactive	30.5 µM (active) and 27.3 µM (active)	68.2 µM (active)	–	–	–	–
Brc1ccc(Oc2cc(Br)c(Br)cc2Br)c(Br)c1	–	inactive	–	inactive	38.6 µM (active) and 43.6 µM (active)	inactive	inactive	inactive	inactive	inactive	inactive	inactive	inactive	inactive	17.2 µM (active) and 30.9 µM (active)	–	–	–	–	–
O=C(O)CC[N+](=O)[O-]	–	inactive	inactive	inactive	inactive	inactive	inactive	inactive	–	–	inactive	inactive	inactive	inactive	inactive	inactive	inactive	–	–	–
CCOCN(C(=O)CCl)c1c(C)cccc1CC	inactive	inactive	–	inactive	inactive	inactive	inactive	–	inactive	inactive	–	inactive	inactive	–	2.58 µM (active)	57.7 µM (active)	–	–	–	–
Cc1ccc(N)c(N)c1	–	inactive	–	–	inactive	inactive	inactive	inactive	–	–	inactive	inactive	inactive	inactive	8.66 µM (active) and 19.3 µM (active)	–	inactive	–	–	–
O=[N+]([O-])c1c(Cl)c(Cl)c(Cl)c(Cl)c1Cl	–	inactive	inactive	inactive	inactive	inactive	inactive	–	inactive	inactive	inactive	inactive	inactive	inactive	inactive	inactive	inactive	–	–	–
CCC(=O)O[C@H]1CC[C@H]2[C@@H]3CCC4=CC(=O)CC[C@]4(C)[C@H]3CC[C@]12C	inactive	inactive	0.486 µM (active)	inactive	–	inactive	inactive	inactive	–	–	inactive	inactive	inactive	inactive	inactive	inactive	–	-2.06% (inactive)	inactive	inactive
CCCCOCCOP(=O)(OCCOCCCC)OCCOCCCC	inactive	inactive	–	inactive	inactive	inactive	inactive	inactive	–	–	inactive	inactive	inactive	inactive	10.9 µM (active) and 19.3 µM (active)	–	–	–	–	–
CCCCNC(=O)n1c(NC(=O)OC)nc2ccccc21	inactive	inactive	–	–	inactive	inactive	inactive	inactive	inactive	inactive	inactive	6.08 µM (active) and inactive	inactive	inactive	60.8 µM (active)	30.6 µM (active)	–	–	–	–
c1ccc(-c2cccc(-c3ccccc3)c2)cc1	inactive	inactive	–	inactive	inactive	inactive	inactive	inactive	inactive	inactive	inactive	inactive	inactive	inactive	61.8 µM (active) and 27.3 µM (active)	inactive	–	–	–	–
Oc1cc(Cl)ccc1Oc1ccc(Cl)cc1Cl	–	–	13.3 µM (active)	31.4 µM (active)	31.4 µM (active) and inactive	inactive	39.8 µM (active) and inactive	inactive	–	–	31.4 µM (active) and 29.8 µM (active)	64.4 µM (active) and inactive	59.1 µM (active) and inactive	44.3 µM (active)	–	28.8 µM (active) and 26.6 µM (active)	–	-0.85% (inactive)	–	–
COP(=S)(OC)Oc1ccc([N+](=O)[O-])cc1	inactive	–	inactive and 24.3 µM (active)	inactive	inactive	inactive	inactive	inactive	inactive	inactive	inactive	inactive	inactive	inactive	inactive	68.7 µM (active) and inactive	–	–	–	–
